# From PubChem BioAssay (EPA / NIEHS)
# Several values for one entry are separate records, joined by “and”; a condition that tells them apart may be missing. Identical values can stand only once. More than one record can exist for a structure, and the calls need not agree. Activity calls are given as the source filed them. The calls were made as follows: active = hit-call score of the fitted dose curve at least 0.9, where 1 is the maximum; inactive = score below 0.9.
# How the values were obtained:
# [1] = read-out: Plasminogen activator inhibitor-1 (PAI1), SERPINE1 (gene 5054); experiment: BSK_MyoF_PAI1: BioMAP Diversity Plus: MyoF Assay for Plasminogen activator inhibitor-1 (PAI1) Biomarker Activity (AID 2284256); conditions: primary human lung fibroblasts;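 as to outcome: PAI-1 read 24 h after compound addition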
# How it was run: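 Primary human lung fibroblasts treated with chemical for 24 h; PAI-1 levels quantified by ELISA relative to DMSO. Cytotoxicity was assessed in parallel cultures by SRB total-protein staining (0.1% SRB after 10% TCA fixation, 560 nm).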
# [2] = read-out: Interferon-inducible T-cell alpha chemoattractant (ITAC), CXCL11 (gene 6373); experiment: BSK_hDFCGF_ITAC: BioMAP Diversity Plus: hDFCGF Assay for Interferon-inducible T-cell alpha chemoattractant (ITAC) Biomarker Activity (AID 2284251); conditions: primary human foreskin fibroblasts
# How it was run: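 Primary human foreskin fibroblasts (hDFCGF system) treated for 24 h; I-TAC quantified by ELISA. Gain-direction fitting versus DMSO; parallel SRB staining of total protein flagged overt cytotoxicity.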
# [3] = read-out: Plasminogen activator inhibitor-1 (PAI1), SERPINE1 (gene 5054); experiment: BSK_KF3CT_PAI1: BioMAP Diversity Plus: KF3CT Assay for Plasminogen activator inhibitor-1 (PAI1) Biomarker Activity (AID 2284252); conditions: primary human keratinocytes with fibroblasts
# How it was run: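 ELISA read-out of PAI-1 taken 24 h after chemical treatment of a human skin primary co-culture of keratinocytes and foreskin fibroblasts. Increases over DMSO-treated wells defined activity.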
# [4] = read-out: Interleukin-8 (IL8), CXCL8 (gene 3576); experiment: BSK_KF3CT_IL8: BioMAP Diversity Plus: KF3CT Assay for Interleukin-8 (IL8) Biomarker Activity (AID 2284254); conditions: primary human keratinocytes with fibroblasts
# How it was run: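 Human keratinocyte/foreskin fibroblast co-culture dosed 24 h; IL-8 measured by ELISA relative to DMSO. Parallel cultures stained with SRB for total protein to flag cytotoxicity.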
# [5] = read-out: Monocyte Chemoattractant Protein-1 (MCP1), CCL2 (gene 6347); experiment: BSK_IMphg_MCP1: BioMAP Diversity Plus: IMphg Assay for Monocyte Chemoattractant Protein-1 (MCP1) Biomarker Activity (AID 2284253); conditions: primary human endothelial cells with macrophages
# How it was run: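 Human venular endothelial cells co-cultured with macrophages; MCP-1 measured by ELISA 24 hours post-dose and fitted against DMSO. Cytotoxicity monitored by SRB total-protein staining in parallel cultures.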
# [6] = read-out: Macrophage Inflammatory Protein-1 Alpha (MIP1a), CCL3 (gene 6348); experiment: BSK_IMphg_MIP1a: BioMAP Diversity Plus: IMphg Assay for Macrophage Inflammatory Protein-1 Alpha (MIP1a) Biomarker Activity (AID 2284255); conditions: primary human endothelial cells with macrophages
# How it was run: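 Co-culture of human venular endothelial cells and macrophages exposed to compounds for 24 h; MIP-1a measured by ELISA relative to DMSO. Cytotoxicity assessed in parallel cultures by sulforhodamine B total-protein staining at 560 nm.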
# CD69, CD69 (gene 969) = experiment: BSK_IMphg_CD69: BioMAP Diversity Plus: IMphg Assay for CD69 Biomarker Activity (AID 2284257); conditions: primary human endothelial cells with macrophages
# How it was run: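 Human venular endothelial cells co-cultured with macrophages; CD69 quantified by ELISA 24 h after compound addition. Activity fitted in the positive direction relative to DMSO baseline; cytotoxicity tracked in parallel cultures via SRB total-protein staining.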
# [7] = read-out: Eotaxin 3, CCL26 (gene 10344); experiment: BSK_BF4T_Eotaxin3: BioMAP Diversity Plus: BF4T Assay for Eotaxin 3 Biomarker Activity (AID 2284258); conditions: primary human bronchial epithelial cells with fibroblasts
# Method: BSK_BF4T is a cell-based, multiplexed-readout assay that uses bronchial epithelial cells and dermal fibroblasts, a human vascular primary cell, with measurements taken at 24 hours after chemical dosing in a microplate: 96-well plate.BSK_BF4T_Eotaxin3 is an assay component measured in the BSK_BF4T assay. It measures Eotaxin-3 antibody related to regulation of gene expression using ELISA technology.Data from the assay component BSK_BF4T_Eotaxin3 was analyzed at the endpoint, BSK_BF4T_Eotaxin3, in the positive analysis fitting direction relative to DMSO as the negative control and baseline of activity. Using a type of binding reporter, gain or loss-of-signal activity can be used to understand protein changes. […]
# The levels of cell surface (or secreted, indicated by the prefix "s") biomarker endpoints were measured by ELISA. Overt cytotoxicity to cells in confluent adherent cultures (all systems other than the BT system) was assessed by measuring total protein levels using sulforhodamine B (SRB) staining in parallel cultures at the time of biomarker measurements, indicated as SRB endpoints. For proliferation assays for adherent cell types, individual cell types are cultured at sub-confluence and relative cell numbers quantified by SRB staining at time points optimized for each system (48 h: 3C and CASM3C systems; 72 h: BT and HDF3CGF systems; 96 h: SAg system). […] Plates were read after 6 h.
# [8] = read-out: Monocyte Chemoattractant Protein-1 (MCP1), CCL2 (gene 6347); experiment: BSK_BF4T_MCP1: BioMAP Diversity Plus: BF4T Assay for Monocyte Chemoattractant Protein-1 (MCP1) Biomarker Activity (AID 2284259); conditions: primary human bronchial epithelial cells with fibroblasts
# How it was run: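 Co-culture of bronchial epithelial cells and dermal fibroblasts dosed with chemical; MCP-1 measured by ELISA 24 h later. Activity fitted in positive direction versus DMSO; cytotoxicity checked by SRB staining in parallel cultures.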
# [9] = read-out: Intercellular Adhesion Molecule 1 (ICAM1), ICAM1 (gene 3383); experiment: BSK_BF4T_ICAM1: BioMAP Diversity Plus: BF4T Assay for Intercellular Adhesion Molecule 1 (ICAM1) Biomarker Activity (AID 2284260); conditions: primary human bronchial epithelial cells with fibroblasts
# How it was run: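 Co-culture of human bronchial epithelial cells and dermal fibroblasts exposed 24 h to chemical; cell-surface ICAM-1 quantified by ELISA. Parallel SRB total-protein staining assessed cytotoxicity; activity fitted relative to DMSO.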
compound,measurement,setting,value
CC1(C)CC(O)CC(C)(C)N1[O],outcome,[1],inactive
CC=C(C)C(C)=O,outcome,[1],inactive
CCc1cccc(C)c1N(C(=O)CS(=O)(=O)O)C(C)COC (stereo not drawn),outcome,[1],inactive
O=C(Oc1ccccc1)c1ccccc1C(=O)Oc1ccccc1,outcome,[1],inactive
CCCC(C)C(=O)OCC (stereo not drawn),outcome,[2],inactive
same,outcome,[3],inactive
same,outcome,[4],inactive
Oc1ccccc1Cc1ccccc1O,outcome,[2],inactive
same,outcome,[3],inactive
same,outcome,[4],inactive
CC(Cl)COP(=O)(OCC(C)Cl)OCC(C)Cl (stereo not drawn),outcome,[1],inactive
Oc1c(Cl)cc(Cl)c(Cl)c1Cl,AC50,[1],28.3 µM (active)
C[N+](C)(C)CCCNS(=O)(=O)C(F)(F)C(F)(F)C(F)(F)C(F)(F)C(F)(F)C(F)(F)C(F)(F)C(F)(F)F,AC50,[2],47.1 µM (active) and 49.6 µM (active)
same,AC50,[3],46.1 µM (active)
same,outcome,[3],inactive
same,outcome,[5],inactive
same,outcome,[4],inactive
same,AC50,[6],50.5 µM (active) and 56.9 µM (active)
same,AC50,[1],21.9 µM (active)
same,outcome,[1],inactive
same,AC50,"CD69, CD69 (gene 969)",8.01 µM (active)
same,outcome,"CD69, CD69 (gene 969)",inactive
same,outcome,[7],inactive
same,outcome,[8],inactive
same,outcome,[9],inactive
CC(CCC(=O)O)(c1ccc(O)cc1)c1ccc(O)cc1,outcome,[2],inactive
same,outcome,[3],inactive
same,outcome,[4],inactive
CCOC(=O)C1=NN(c2ccc(Cl)cc2Cl)C(C)(C(=O)OCC)C1 (stereo not drawn),outcome,[1],inactive
CCC1(C)C(=O)N(Cl)C(=O)N1Cl (stereo not drawn),outcome,[1],inactive
C=C(C)C(=O)OCCCCCCCCCCCC,outcome,[1],inactive
COc1ccc(C(=O)/C(Br)=C\C(=O)O)cc1,outcome,[1],inactive
CCOC(=O)/C=C\C(=O)OCC,outcome,[1],inactive
O=C(O)C(F)(F)C(F)(F)C(F)(F)C(F)(F)C(=O)O,outcome,[2],inactive
same,outcome,[3],inactive
same,outcome,[5],inactive
same,outcome,[4],inactive
same,outcome,[6],inactive
same,outcome,[1],inactive
same,outcome,"CD69, CD69 (gene 969)",inactive
same,outcome,[7],inactive
same,outcome,[8],inactive
same,outcome,[9],inactive
